A selection: hits, their analogues and other compounds. The true share with any hit is near 19%.
DT40 TDP1 CPT: DT40-hTDP1 cell growth loss with CPT; chicken DT40 Tdp1-/-;hTDP1 cells + 20 nM CPT, ATP luminescence, 48 h; Potency, µM (top dose mostly 46.2 µM), inactives show at the top dose activity change, negative = growth inhibition, usual class: inhibitors; hit rate 12% among 420,000; AID 686979; note: nearly all actives have a fitted effect of over 55% in size
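Chicken DT40 Tdp1-/- cells complemented with human TDP1, 400 cells/well, exposed to compounds plus 20 nM camptothecin for at least 48 h at 37 C; viability read as ATP content by CellTiter-Glo luminescence.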
KB-3-1 tox: KB-3-1 parental cell cytotoxicity; KB-3-1 viability, CellTiter-Glo ATP luminescence, 72 h; Potency, µM (top dose mostly 46.1 µM), most hits filed as cytotoxic; hit rate 1.4% among 400,000; note: nearly all actives have a fitted effect of over 60% in size
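Screening of KB-3-1 cells (DMEM, 10% FBS, phenol-red free) ran from lowest to highest compound concentration; after 72 h at 37 °C viability was read luminescently and curves fitted.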
KB-V1 MDR tox: KB-V1 MDR subline cytotoxicity. KB-V1 MDR cells viability, CellTiter-Glo, 72 h. Potency, µM (series often up to 46.1 µM), usual class: cytotoxic. hit rate 3.4% among 400,000; note: nearly all actives have a fitted effect of over 60% in size
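qHTS viability screen in drug-selected KB-V1 MDR cells: 72 h compound treatment at 37 degrees C, ATP luminescence end point.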
DT40 TDP1 no CPT: qHTS for Inhibitors of human tyrosyl-DNA phosphodiesterase 1 (TDP1): qHTS in cells in absence of CPT; DT40 Tdp1-/- hTDP1 cells, no CPT, ATP luminescence, 48 h; Potency, µM (series often up to 46.2 µM), for inactives: top-dose activity change, negative = growth inhibition, usual class: inhibitors; hit rate 15% among 420,000; AID 686978, 2013; note: nearly all actives have a fitted effect of over 55% in size
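Compound effects on proliferation are scored in DT40 Tdp1-/-;hTDP1 cells in the absence of CPT. ATP levels (CellTiter-Glo luminescence) are recorded after a ≥48 hr, 37 °C incubation.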
HT1080NT lethal: kills 2HG-producing HT-1080-NT fibrosarcoma cells; Potency, µM (titrated, usually from 46.1 µM), inactives show top-dose activity, negative = less viability, actives largely listed as cytotoxic; AID 686970; HT-1080-NT fibrosarcoma viability, CellTiter-Glo ATP luminescence, 48 h; hit rate 1.6% among 360,000;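 note: NT is the 2HG producing partner of a matched IDH1 knockdown line; 0% = DMSO-treated cells and -100% = media-only wells without cells; nearly all actives have a fitted effect of over 55% in size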
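Viability by CellTiter-Glo luminescence after 48 h compound exposure at 37C of HT-1080-NT cells (750/well, RPMI, 5% FBS). % activity scaled between DMSO wells and medium-only wells, then curve-fitted and categorized by curve class.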
HT1080 IDH1KD tx: HT-1080 IDH1 knockdown cell toxicity (counter line) | Potency, µM (series often up to 46.1 µM), for inactives: at the top dose activity, negative = toxicity, actives largely listed as cytotoxic | hit rate 2% among 360,000 | HT-1080 IDH1 knockdown viability, ATP luminescence, 48 h | AID 686971;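 note: 0% = DMSO wells and -100% = cell-free medium wells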
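IDH1KD HT-1080 cells, 750/well, RPMI + 5% FBS; compound pinned after 2 h settling; 48 h, 37 °C; CellTiter-Glo luminescence; % activity normalised to DMSO and no-cell wells; curves fitted, classed by r2 and efficacy.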
* = called active by the depositor; i = inactive; ? = inconclusive; / = not tested or not shown; [ ] = remark or other dose. Calls come from the whole dose curve; as a rule, active = well fitted curve in the direction sought with a large enough effect; inconclusive = small, poorly fitted or top-dose-only effect, or another doubt; inactive = no such curve, though single readings can be large; an effect the other way counts as inactive or inconclusive. Unless noted, % is set by controls: 0 for no effect and ±100 for the full control effect; potency is the fitted concentration of half-maximal effect.

SMILES	DT40 TDP1 CPT	KB-3-1 tox	KB-V1 MDR tox	DT40 TDP1 no CPT	HT1080NT lethal	HT1080 IDH1KD tx
O=C(Nc1ccccc1N1CCOCC1)c1cc(=O)[nH]c2ccccc12	?	i	i	16µM*	1%	-4%
COc1ccc2nc(Nc3nc(CSc4nc5ccccc5[nH]4)cc(=O)[nH]3)nc(C)c2c1	4.6µM*	?	?	4.1µM*	?	?
O=C1NC(=S)N(C(=O)c2ccc(F)cc2)/C1=C/c1ccccc1	23µM*	?	?	13µM*	-23%	-28%
CCN(CC)S(=O)(=O)c1ccc(-c2cc(C(=O)OC)sc2C(F)(F)F)cc1	-30%	i	i	18µM*	-5%	-2%
OC[C@@H]1CN(Cc2ccc(-c3ccccc3)cc2)C[C@H](n2cnc3c(N4CCCC4)ncnc32)O1	18µM*	i	i	21µM*	?	?
CCc1nc(N2CCN(C(=O)c3ccccc3)CC2)c2c3c(sc2n1)CCCC3	?	?	?	23µM*	?	?
CCn1cc(C(=O)NCCCO)c(=O)c2cc(F)c(N3CCN(C)CC3)cc21	-28%	i	i	-20%	11%	6%
Cc1ncc(CO)c2c1Oc1nc(-c3ccc(Cl)cc3)nc(SCC(=O)N3CCCCC3)c1C2	?	i	?	16µM*	/	/
Cc1ccc(C(=O)N2c3ccccc3N(Cc3ccccc3)C(=O)C2(C)C)cc1	15µM*	i	6.5µM*	20µM*	-30%	?
CCOc1cc(CNc2ccc(N3CCCC3)cc2)cc(Cl)c1OC	2.9µM*	?	?	3.7µM*	?	?
Cc1ccc(-c2ccc(=O)n(CC(=O)Nc3ccc(F)c(Cl)c3)n2)cc1C	-11%	i	i	-1%	/	/
CCCCCC(=O)N1CCN(S(=O)(=O)c2ccc3c(c2)OCCO3)CC1	-4%	i	?	-20%	-1%	-19%
N#C/C(=C\c1cccc(Br)c1)C(=O)N1CCCCC1	13µM*	?	?	12µM*	23µM*	16µM*
O=C1C=C(Nc2ccc(Cl)cc2)C(=O)N1c1ccc(Cl)cc1	-17%	i	i	10%	0%	1%
Cc1ccc(S(=O)(=O)N2CCCc3cc(NS(=O)(=O)c4ccc(F)cc4)ccc32)cc1	?	i	i	18µM*	/	/
CC(=O)N1CCC2(CC1)CCN(C(=O)Nc1cccc(F)c1)CC2	0%	/	/	-21%	/	/
CCCC(=O)Nc1nc2ccc3nc(C)sc3c2s1	-24%	i	i	?	13%	14%
COc1cccc(OC)c1NC(=O)CN(C)S(=O)(=O)c1ccc2c(c1)OCCO2	6%	i	i	-20%	9%	8%
Cc1cc(C)n(-c2nc(NCCN(C)C)c3c4c(sc3n2)CCCC4)n1	8.2µM*	i	?	6.5µM*	21µM*	21µM*
O=C1C2CC=CCC2C(=O)N1c1n[nH]c(CCc2ccccc2)n1 (configuration not stated)	-2%	i	i	-16%	-3%	-2%
Cc1ccccc1N1CCN(C2CCCN(C(=O)CCc3c(C)noc3C)C2)CC1 (configuration not stated)	?	/	/	23µM*	-3%	1%
CC12C=CC3(O1)C(C(=O)N(c1ccccc1)C3C(=O)NC1CCCC1)C2C(N)=O (configuration not stated)	22%	i	i	-3%	3%	8%
COC(=O)c1cnc(Oc2ccc(NC(=O)NC(=O)c3c(OC)cccc3OC)cc2)cc1C(F)(F)F	1.2µM*	?	2.3µM*	1.3µM*	?	1.3µM*
CN(Cc1ccco1)C(=O)Cn1nc(-c2ccc(Cl)cc2)ccc1=O	?	i	i	?	-2%	0%
Cc1ccc(OC(C)C(=O)Nc2ccccc2C(=O)N2CCN(C)CC2)cc1 (configuration not stated)	-7%	i	i	-18%	-1%	-4%
SMILES	DT40 TDP1 CPT	KB-3-1 tox	KB-V1 MDR tox	DT40 TDP1 no CPT	HT1080NT lethal	HT1080 IDH1KD tx
COc1ccc(-c2ccc(C(=O)NCc3ccc(F)c(F)c3)c3occc23)c(C)c1	?	i	i	?	?	?
COc1cccc(OCC(=O)N(Cc2nc(-c3ccc(Cl)cc3)no2)C(C)C)c1	8.2µM*	?	i	23µM*	?	?
COc1ccc(-n2cc(-c3ccc4c(c3)OCO4)n(CC(=O)Nc3cccc(C)c3)c2=O)cc1	23µM*	i	i	?	/	/
COc1ccc(-c2ccoc2)cc1[C@H]1[C@H]2C=CC[C@@H](C)[C@@H]2C(=O)N1Cc1ccccc1	?	?	i	?	?	?
Cc1cc(N2CCCCC2)nc2ccc(NC(=O)CCC(=O)N3CCN(c4ccccc4)CC3)cc12	?	i	i	21µM*	/	/
CC1=C(c2ccc(C(C)C)cc2)S(=O)(=O)N=C1N1CCN(C(=O)c2ccco2)CC1	-23%	i	i	-16%	0%	11%
CNc1nc(NCc2ccccc2)c2ccccc2n1	13µM*	?	i	4.6µM*	?	?
COc1ccc(Cl)cc1NC(=S)NCCc1c[nH]c2ccccc12	?	21µM*	?	?	?	?
CCSc1ncc(Cl)c(C(=O)Nc2ccc(S(N)(=O)=O)cc2)n1	-19%	i	i	?	8%	-1%
CCCN1CCN(c2ncnc3sc(C(=O)Nc4c(C)cc(C)cc4C)c(C)c23)CC1	16µM*	21µM*	?	10µM*	/	/
Clc1ccc(-n2ncc3c(NCCCn4ccnc4)ncnc32)cc1	?	?	i	-24%	-5%	-1%
CC(NC(=O)c1sc2cc([N+](=O)[O-])ccc2c1Cl)C(C)(C)C (configuration not stated)	5.2µM*	i	i	4.1µM*	3%	-1%
COc1ccc2cc(S(=O)(=O)N3CCCC(C)C3)ccc2c1 (configuration not stated)	?	i	i	23µM*	-27%	-18%
COc1ccc(CCNc2nc(-c3ccco3)cc(C(F)(F)F)n2)cc1OC	?	i	i	?	-11%	-5%
CCNC(=O)CSc1nc2cc([N+](=O)[O-])ccc2n1-c1cccc(C(F)(F)F)c1	?	i	i	?	-10%	1%
Cn1c(CCN2CCCCC2)nc2cc(NS(=O)(=O)c3ccccc3)ccc21	?	i	i	?	-26%	?
COc1ccc2oc(=O)c(/C(C)=N/NC(=O)c3ccncc3)cc2c1	1%	i	?	-2%	-1%	2%
C=CC(=O)Nc1sc2c(c1C(N)=O)CCCC2	15µM*	?	?	?	-15%	-15%
CCOc1ccc(OCCC(=O)N(CC)CC(=O)NCc2ccc(Cl)cc2)cc1	?	i	i	?	-9%	-11%

Screens: PubChem BioAssay, National Center for Advancing Translational Sciences (NCATS)
